Shown are actives, neighbours in structure and some others; about 7.6% of the full set was active somewhere.
KCNH2 WT inh: KCNH2 (human, wildtype) channel inhibition. Q12809. U2OS, BacMam KCNH2, thallium flux FluxOr; hits give low values. activity change, % at 1.84 µM. 340,000 compounds, 0.37% hits. AID 720551;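 active means maximum activity change below -70%; inconclusive means maximum activity change between -70% and -50%; inactive means maximum activity change above -50%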; further: on the % scale 0 is the no-effect control and ±100 the full control effect
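U2OS cells transduced with wild-type KCNH2 virus are loaded with FluxOr dye for 45 min, and thallium flux is measured in kinetic reads before and after stimulation buffer. Rate constants are normalized to DMSO controls.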
KCNH2 3.1 block: inhibitors of human KCNH2 3.1 potassium channel isoform | U2OS KCNH2 3.1, thallium flux FluxOr; hits give low values | activity change, % (tested at about 1.8 µM) | 340,000 compounds, 0.95% hits;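 active means maximum activity change below -70%; inconclusive means maximum activity change from -70% to -50%; inactive means maximum activity change above -50%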;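 further: thallium influx rate constant from kinetic fluorescence after stimulation buffer; on the % scale 0 is the no-effect control and ±100 the full control effect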
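U2OS cells transduced with KCNH2 3.1 mutant virus (1.77 x 10^8 /mL, 4 h), plated overnight at 37 C, loaded 45 min with FluxOr dye plus Red40 quencher. Thallium flux rate constant from kinetic reads after stimulation buffer, normalised to controls.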
KB-3-1 tox: kills parental KB-3-1 adenocarcinoma cells | 400,000 compounds, 1.4% hits | KB-3-1 viability, CellTiter-Glo ATP luminescence, 72 h | Potency, µM (highest dose often 46.1 µM), actives largely listed as cytotoxic; further: potency means the concentration at half of the fitted maximal effect; on the % scale 0 is the no-effect control and ±100 the full control effect; nearly all actives have a fitted effect of over 60% in size
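KB-3-1 parental drug-naive adenocarcinoma cells in DMEM/10% FBS, incubated 72 h at 37 C with pin-transferred compounds across a concentration series. Viability by CellTiter-Glo luminescence; concentration-response curves fitted after normalization.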
SW480 rerep: induces DNA re-replication in SW480 colon adenocarcinoma cells. SW480 DNA re-replication, Hoechst DNA content imaging, 48 h. 340,000 compounds, 1.8% hits. Potency, µM (top dose mostly 46.1 µM), for the others: at the highest dose re-replication activation, hits mostly activators; further: potency means the concentration at half of the fitted maximal effect; % of control where 0% means no effect; nearly all actives have a fitted effect of over 55% in size
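Cells (250 per well) received 23 nL compound or DMSO by pin tool and were kept 48 hr at 37 C, 5% CO2. Nuclei were then stained with Hoechst for 40 min and scanned for DNA content.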
MCF10A rerep: induces DNA re-replication in MCF 10a normal breast cells. 350,000 compounds, 2.9% hits. Potency, µM (titrated, usually from 46.1 µM), for the others: at the top dose activity, positive = re-replication, most hits filed as activators. AID 624296. MCF 10A DNA re-replication, Hoechst nuclear intensity, 48 h; further: potency means the concentration at half of the fitted maximal effect; % of control where 0% means no effect; nearly all actives have a fitted effect of over 50% in size
KB-V1 MDR tox: kills drug-selected multidrug resistant KB-V1 cells; AID 1347076; Potency, µM (top dose mostly 46.1 µM), most hits filed as cytotoxic; KB-V1 MDR cells viability, CellTiter-Glo, 72 h; 400,000 compounds, 3.4% hits; further: potency means the concentration at half of the fitted maximal effect; on the % scale 0 is the no-effect control and ±100 the full control effect; nearly all actives have a fitted effect of over 60% in size
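Luminescent ATP read-out (CellTiter-Glo, 10 min) measures survival of drug-selected KB-V1 MDR cells after 72 h, 37 degrees C compound exposure. Medium: phenol-red-free DMEM, 10% FBS. Values from fitted concentration-response curves.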
An asterisk follows results filed as active; i = inactive; ? = inconclusive; · = not tested or not shown; ! = not active in a repeat. Unless noted, the call rests on the fitted dose curve; in most records, active means well fitted curve in the direction sought with a large enough effect; inconclusive means small, poorly fitted or top-dose-only effect, or another doubt; inactive means no such curve, though single readings can be large; an effect the other way counts as inactive or inconclusive.

SMILES | KCNH2 WT inh | KCNH2 3.1 block | KB-3-1 tox | SW480 rerep | MCF10A rerep | KB-V1 MDR tox
C=CCc1ccc(O)c(-c2ccc(O)c(CC=C)c2)c1 | 1 | -6 | i | -57% | ? | i
O=[N+]([O-])c1ccc(N/N=C/c2cccnc2)cc1 | 11 | -10 | i | ? | 13% | i
CCCCc1c(-c2cccc(F)c2)ncn1CCc1ccccc1OC | · | · | ? | · | · | 12µM*
O=C(/C=C/c1ccccc1)CC(O)(c1ccccc1)C(F)(F)C(F)F (configuration not stated) | -34 | -9 | i | 1% | -5% | ?
COc1ccc2c(CNCc3cccs3)c(C(=O)O)n(Cc3ccc(F)cc3Cl)c2c1 | · | · | i | · | · | ?
COc1ccc(NC(=O)C2CCN(Cc3cnn(-c4ccccc4)c3-n3cccc3)CC2)cc1OC | 15 | -9 | i | -5% | -8% | ?
Cc1ccnn1CCSCC(=O)O | 6 | 1 | i | 0% | 21µM* | i
CCCCCCCOC(=O)C1=C(C)Nc2ncnn2C1c1cccs1 (configuration not stated) | -6 | -2 | i | 1% | ? | ?
Cc1ccc(CC2(OCCN(C)C)CCC(C(C)(C)C)CC2)cc1 (configuration not stated) | -18 | 4 | ? | 24% | ? | 18µM*
CCCCOc1ccc(CNC(=O)c2cnc3sc(N4CCC(C)CC4)nn3c2=O)cc1 | · | · | i | · | · | i
CC(C)CC(c1nnnn1CC1CCCO1)N1CCN(C2CCCC2)CC1 (configuration not stated) | 13 | -1 | i | -1% | 1% | i
Cc1ccc(C)c(N2CCN(C3CCCCC3NS(=O)(=O)c3ccccc3)CC2)c1 (configuration not stated) | 8 | 4 | 16µM* | 27% | ? | i
COc1ccc(S(=O)(=O)N2CCCCC2)cc1NC(=O)Cc1cccs1 | -6 | -76* | · | 0% | ? | ·
Cc1cccn2c(=O)c3cc(C(=O)NC4CCCC4)c(=N)n(CC4CCCO4)c3nc12 (configuration not stated) | -39 | -26 | ? | ? | 9.2µM* | ?
CC1CCN(c2ccc([N+](=O)[O-])cc2C(=O)O)CC1 | -133* | -178* | i | -8% | -1% | i
COC(=O)C1CC(O)CN1S(=O)(=O)c1cccs1 (configuration not stated) | i | -4 | i | -8% | 0% | ?
CCc1ccccc1N(C)S(=O)(=O)c1ccc2[nH]cc(C(=O)N3CCc4ccccc43)c(=O)c2c1 | -24 | -85* | i | 7% | ? | i
O=C(NCCc1ccc(Cl)cc1)c1cccn1-c1nnc(N2CCCCC2)s1 | · | · | i | · | · | i
COc1ccc(-c2sc(C(=O)c3ccc(Cl)cc3Cl)cc2CC(=O)O)cc1 | -3 | 6 | ? | 9% | 12µM* | ?
COc1ccc(-c2coc3cc4oc(=O)cc(-c5ccccc5)c4cc23)cc1F | 5 | -13 | 2.9µM* | ? | 6.5µM* | ?
CCCCc1c(-c2cccc(Br)c2)ncn1CCc1ccccc1OC | · | · | ? | · | · | 10µM*
CCOC(=O)c1c(NC(=O)c2ccc(S(=O)(=O)N3CCC(C)CC3)cc2)sc2c1CCN(C(C)C)C2 | · | · | i | · | · | i
COC(=O)C1=C(C)NC(=O)CC1c1ccccc1F (configuration not stated) | 14 | 0 | i | ? | 5.8µM* | i
CCOC(=O)N1CCN(c2c(N3CCN(c4ccccc4F)CC3)c(=O)c2=O)CC1 | 1 | -10 | i | 2% | 1% | i
Cc1ccc(C)n1-n1cnc2sc3c(c2c1=O)CCC3 | 9 | 14 | i | ? | -1% | i
SMILES | KCNH2 WT inh | KCNH2 3.1 block | KB-3-1 tox | SW480 rerep | MCF10A rerep | KB-V1 MDR tox
COc1ccc(C(CC(=O)Nc2ccc(F)c(Cl)c2)N2Cc3ccccc3C2=O)cc1OC (configuration not stated) | · | · | i | · | · | 18µM*
COc1cccc(Nc2nc3ccc(C(=O)c4ccccc4)cc3n3cnnc23)c1 | 7 | 5 | i | 18µM* | 9.2µM* | i
c1ccc(-c2nc(NCC3CCCO3)c3oc4ccccc4c3n2)cc1 (configuration not stated) | -12 | -4 | i | -4% | ? | 3.7µM*
COc1ccc(-c2cc(C(=O)Nc3c(C)n(C)n(-c4ccccc4)c3=O)no2)cc1 | -28 | 4 | i | -68% | 9% | i
COc1cc(-c2cnc3c(NC=O)cc(-c4cccc(NC(C)=O)c4)cn23)cc(OC)c1OC | · | · | 0.37µM* | · | · | i
CCN(CC)CCn1c(NCc2nc3ccccc3n2Cc2ccccc2)nc2ccccc21 | 6 | ? | i | ? | 23µM* | i
N#Cc1ccc(S(=O)(=O)N2CCN(c3nc(-c4cccs4)nc4ccccc34)CC2)cc1 | · | · | ? | · | · | i
Cc1cccc(C)c1NC(=O)CN | 3 | -15 | i | 18µM* | -8% | ?
N#Cc1cccc(OCCCN2CCC(C(O)(c3ccccc3)c3ccccc3)CC2)c1 | · | · | ? | · | · | 23µM*
COc1cccc(CSc2nc3sc(C)c(C)c3c(=O)n2Cc2ccco2)c1 | -1 | -5 | i | 13% | ? | i
CN1C2CCC1CC(NC(=O)c1cc(Cl)cc3[nH]cnc13)C2 (configuration not stated) | -19 | 0 | i | -3% | 0% | i
COc1ccc2occ(C(=O)c3ccccc3)c2c1 | -9 | 3 | ? | -8% | 2% | i
c1ccc(COCCN2CCN(CCOCc3ccccc3)CC2)cc1 | 35 | 10 | i | -2% | -1% | 23µM*
Cc1ccc([C@H]2C[C@H](n3cc(-c4ccc(F)cc4)nn3)[C@@H](O)CN2CC2CCCCC2)cc1 | -2 | -28 | ? | · | · | ?
CCOC(=O)/C(C#N)=C1/C=CN(Cc2ccccc2)C=N1 | -249* | 7 | i | 0% | 12% | 13µM*
CCOC(=O)c1sc(NC(=O)C(C)Sc2nc(N)cc(=O)[nH]2)nc1C (configuration not stated) | -3 | 18 | i | -3% | 4% | i
c1ccc(-c2cn(-c3ccccc3)c3ncnc(N4CCCCC4)c23)cc1 | 4 | -1 | i | 22% | 16µM* | i
O=C(Cc1cccc2ccccc12)Nc1nc2ccccc2[nH]1 | 2 | -35 | i | ? | 0% | 18µM*
C[C@@H]1CN([C@@H](C)CO)C(=O)CCCn2nncc2CO[C@@H]1CN(C)C(=O)C1CCCCC1 | 2 | 1 | i | · | · | i

Screening results deposited in PubChem by National Center for Advancing Translational Sciences (NCATS).
